About 2,000 (36%) of roughly 5,500 compounds were called active. Another 18% or so got no clear call; they are omitted. No stated cut-off is given here; in the data, active means normalized growth mostly below about 0.91 (no sharp cut-off); inconclusive means no clear call, values can overlap the other calls; inactive means mostly above about 0.92. The list shows a part of the results.
Experiment: chemical genetic growth profiling, strain panel (AID 1159580);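 further: tested at 20 µM; growth read once vehicle control cultures reached saturation at 30 °C; 1 = growth at the plate median or of vehicle wells; lower values mean less growth of the strain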
Conditions: S. cerevisiae deletion strains, growth OD

Measured: normalized growth

CNC(=O)Oc1ccccc1OC(C)C
inactive: locus YAL013W, strain DEP1, active compounds read low 1.01 | locus YAL021C, strain ccr4, active compounds read low 0.987 | locus YAL026C, strain drs2, active compounds read low 0.99 | locus YAL030W, strain snc1, active compounds read low 0.992 | locus YBL061C, strain skt5, active compounds read low 0.987 | locus YBR009C, strain hhf1, active compounds read low 0.99 | locus YBR021W, strain FUR4, active compounds read low 1.02 | locus YBR023C, strain chs3, active compounds read low 0.985 | locus YBR171W, strain sec66, active compounds read low 0.97 | locus YBR229C, strain ROT2, active compounds read low 1.02 | locus YBR231C, strain swc5, active compounds read low 0.984 | locus YBR279W, strain paf1, active compounds read low 0.989 | locus YCL011C, strain gbp2, active compounds read low 0.994 | locus YCL016C, strain dcc1, active compounds read low 0.99 | locus YCL029C, strain bik1, active compounds read low 0.994 | locus YCL061C, strain MRC1, active compounds read low 0.994 | locus YCL069W, strain vba3, active compounds read low 0.989 | locus YCR088W, strain abp1, active compounds read low 0.99 | locus YDL005C, strain med2, active compounds read low 0.985 | locus YDL035C, strain GPR1, active compounds read low 1.03 | locus YDL040C, strain nat1, active compounds read low 0.979 | locus YDL074C, strain BRE1, active compounds read low 1.08 | locus YDL101C, strain DUN1, active compounds read low 1.02 | locus YDL134C, strain PPH21, active compounds read low 1.02 | locus YDL185W, strain tfp1, active compounds read low 0.979 | locus YDL192W, strain arf1, active compounds read low 0.989 | locus YDR001C, strain nth1, active compounds read low 0.993 | locus YDR069C, strain doa4, active compounds read low 0.983 | locus YDR101C, strain arx1, active compounds read low 0.983 | locus YDR137W, strain rgp1, active compounds read low 1.05 | locus YDR150W, strain NUM1, active compounds read low 1.02 | locus YDR159W, strain sac3, active compounds read low 0.973 | locus YDR162C, strain NBP2, active compounds read low 1.01 | locus YDR195W, strain ref2 0.915 | locus YDR297W, strain sur2, active compounds read low 0.998 | locus YDR318W, strain mcm21, active compounds read low 0.996 | locus YDR334W, strain swr1, active compounds read low 0.982 | locus YDR335W, strain msn5, active compounds read low 0.998 | locus YDR388W, active compounds read low 0.986 | locus YDR392W, strain spt3, active compounds read low 0.978 | locus YDR502C, strain sam2, active compounds read low 1 | locus YEL003W, strain gim4, active compounds read low 0.993 | locus YEL037C, strain rad23, active compounds read low 0.989 | locus YEL061C, strain CIN8 (second series), active compounds read low 0.983 | locus YEL061C, strain CIN8, active compounds read low 1.01 | locus YER015W, strain faa2, active compounds read low 0.991 | locus YER016W, strain bim1, active compounds read low 0.991 | locus YER110C, active compounds read low 0.994 | locus YER111C, strain swi4, active compounds read low 0.984 | locus YER155C, strain BEM2 (second series), active compounds read low 0.97 | locus YER155C, strain BEM2, active compounds read low 1.02 | locus YER167W, strain BCK2, active compounds read low 1 | locus YFR010W, strain ubp6, active compounds read low 0.992 | locus YGL078C, strain dbp3, active compounds read low 0.966 | locus YGL086W, strain mad1, active compounds read low 0.994 | locus YGL167C, strain pmr1, active compounds read low 0.987 | locus YGL173C, strain kem1, active compounds read low 0.987 | locus YGL227W, strain vid30, active compounds read low 0.982 | locus YGL240W, strain doc1, active compounds read low 0.974 | locus YGL248W, strain PDE1, active compounds read low 1.02 | locus YGL253W, strain hxk2, active compounds read low 0.99 | locus YGR078C, strain PAC10, active compounds read low 1.03 | locus YGR135W, strain pre9, active compounds read low 0.993 | locus YGR229C, strain SMI1, active compounds read low 1.03 | locus YGR252W, strain gcn5, active compounds read low 0.991 | locus YHR013C, strain ard1, active compounds read low 0.954 | locus YHR027C, strain rpn1, active compounds read low 0.996 | locus YHR030C, strain SLT2, active compounds read low 1.02 | locus YHR079C, strain IRE1 (second series), active compounds read low 0.988 | locus YHR094C, strain hxt1, active compounds read low 0.992 | locus YHR129C, strain ARP1, active compounds read low 1.03 | locus YHR142W, strain chs7, active compounds read low 1 | locus YHR200W, strain rpn10, active compounds read low 0.986 | locus YIL066C, strain RNR3, active compounds read low 1.02 | locus YIL073C, strain SPO22, active compounds read low 0.999 | locus YIL125W, strain kgd1, active compounds read low 0.984 | locus YIR030C, strain dcg1, active compounds read low 0.986 | locus YJL092W, strain hpr5, active compounds read low 0.998 | locus YJL095W, strain BCK1 (second series), active compounds read low 0.986 | locus YJL095W, strain BCK1, active compounds read low 1.02 | locus YJL115W, strain asf1, active compounds read low 0.972 | locus YJL129C, strain trk1, active compounds read low 0.986 | locus YJL134W, strain LCB3, active compounds read low 1.02 | locus YJL154C, strain vps35, active compounds read low 0.993 | locus YJL164C, strain tpk1, active compounds read low 0.996 | locus YJL166W, strain qcr8, active compounds read low 0.994 | locus YJL168C, strain set2, active compounds read low 0.989 | locus YJL187C, strain SWE1 (second series), active compounds read low 1.02 | locus YJL187C, strain SWE1, active compounds read low 0.995
